Among all 96,000 compounds or so, fewer than 10 were called active. These entries were drawn from the full list. Values without a mark were called inactive.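 The calls were made as follows: active = activation factor of at least 2 at 5 µM in the primary screen; inactive = the rest.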
molecular target: Cytochrome P450 2C19 (Homo sapiens) (UniProt P33261); test: human CYP2C19 activators, primary screen, biochemical, luminescence (AID 1025); settings: recombinant CYP2C19, luciferin-H EGE luminescence; at 5 µM; hits give high values; 0 = fully inhibited enzyme, 1 = untreated enzyme;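 also: 0 = wells with 2.5 mM tranylcypromine and 1 = vehicle-only wells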
Sequence (P33261 whole entry, looked up): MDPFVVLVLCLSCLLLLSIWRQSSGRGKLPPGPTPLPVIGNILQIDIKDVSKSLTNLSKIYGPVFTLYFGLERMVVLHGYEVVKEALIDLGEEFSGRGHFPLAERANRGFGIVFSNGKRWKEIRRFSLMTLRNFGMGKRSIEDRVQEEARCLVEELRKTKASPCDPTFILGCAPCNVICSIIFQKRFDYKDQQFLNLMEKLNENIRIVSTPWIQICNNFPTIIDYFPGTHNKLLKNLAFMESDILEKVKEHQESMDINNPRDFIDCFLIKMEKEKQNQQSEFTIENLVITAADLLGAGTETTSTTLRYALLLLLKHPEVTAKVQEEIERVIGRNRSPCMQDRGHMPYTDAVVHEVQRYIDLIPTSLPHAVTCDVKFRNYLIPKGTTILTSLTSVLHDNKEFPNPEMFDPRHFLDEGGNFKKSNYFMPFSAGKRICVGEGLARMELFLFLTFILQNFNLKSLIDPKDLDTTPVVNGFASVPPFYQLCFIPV

SMILES | activation factor
CCCNC(=O)c1ccccc1NC(=O)CSCc1ccc(OC)cc1 | 0.5
CC(C)NC(=O)C(=O)N/N=C/c1ccco1 | 1.1
CC(C)CCNC(=O)CC1C(=O)N(Cc2ccccc2)C(C)c2nc3ccccc3n21 (configuration not stated) | 0.1
CCCCc1nc(NCCN)c(C#N)c2c1CSC(C)(C)C2 | 0.7
Cc1ccc(S(=O)(=O)NCC(C)NS(C)(=O)=O)cc1 (configuration not stated) | 0.8
O=C(Nc1ccc(Sc2ccc(Br)cc2)cc1)c1ccco1 | 0.9
CCCn1nnnc1NC(=O)COc1ccc(Cl)cc1C | 0.3
Cc1ccc(N(CC(=O)Nc2cccc(N(C)S(C)(=O)=O)c2)S(C)(=O)=O)cc1 | 1
O=C(NCCCCCCNC(=O)NCc1ccco1)NCc1ccco1 | 1.1
CCCCNC(=O)CCn1c(=S)[nH]c2cc3c(cc2c1=O)OCO3 | 0.6
CCC(=O)OCc1c(C(F)(F)F)nn(C)c1Oc1cccc(C(F)(F)F)c1 | 0.4
COc1ccc(N(CC(=O)N/N=C/c2cccs2)S(=O)(=O)c2ccc(OC)c(OC)c2)cc1 | 0
CCc1c(C)sc(NC(=O)c2cccs2)c1C(N)=O | 0.2
Cc1nnc(NCCO)c2ccccc12 | 0.9
COc1cc(/C=N/NC(=O)Nc2ccccc2)ccc1OCCOc1ccccc1C | 1
Cc1[nH]nc(-c2ccc(OCc3cnn(-c4ccccc4)c3)cc2O)c1Oc1ccc(Cl)cc1 | 0.8
COc1ccc2c(c1)SC(C)CC2=O (configuration not stated) | 0.2
COC(=O)Nc1ccc(S(=O)(=O)N2CCN(CCN3C(=O)C4C5C=CC(C5)C4C3=O)CC2)cc1 (configuration not stated) | 0.9
Cc1ccc(O)c(CNc2nc3ccccc3n2C)c1 | 0.6
CSc1ccc(CCNC(=O)C2CCN(c3nnc(-n4cccc4)s3)CC2)cc1 | 0.7
O=C(CCc1ccc(S(=O)(=O)NC2CCCCC2)cc1)NCc1ccccc1 | 0.4
O=c1[nH]c2c(c(=O)n1Cc1ccccc1)CCC2 | 1
Cc1ccc2nc(/C(C#N)=C\c3ccc(OC(=O)c4cccs4)cc3)[nH]c2c1 | 0.5
O=C(/C=C/c1ccccc1)c1ccoc1 | 0.7
CN1C2CCC1/C(=C\c1ccccc1Cl)C(=O)/C2=C\c1ccccc1Cl | 1.1
CC(N=Cc1nc(-c2ccccc2)oc1O)c1ccccc1 (configuration not stated) | 0.3

SMILES | activation factor
O=C(NCN1CCN(CCO)CC1)c1cnccn1 | 1.1
CC(Oc1ccc(Cl)cc1Cl)C(=O)/C=C/N(C)C (configuration not stated) | 0.4
CN(C)/C=C(\C#N)C(=O)c1cccnc1Oc1cccc(F)c1 | 0.6
CC1CCC(N2CC(=O)N(Cc3ccc4c(c3)OCO4)C(c3ccc(F)cc3)C2=O)CC1 (configuration not stated) | 0.8
C/C(=N\NC(=O)c1ccccc1C)c1ccc(N2CCOCC2)cc1 | 1
C=CCOc1cccc(CNn2cn[nH]c2=S)c1 | 0.7
COc1cc(OC)cc(C(=O)NC(=S)N2CCN(c3ccc(C(F)(F)F)cc3[N+](=O)[O-])CC2)c1 | 0.8
Cc1ccc(N(Cc2ccc(C(=O)Nc3ccccc3C(=O)NCc3ccco3)cc2)S(C)(=O)=O)cc1C | 0.1
Cc1cc(=O)oc2ccc(OCC(=O)O)cc12 | 1
NC(=O)c1c(NC(=O)CSc2nnc(-c3ccco3)n2N)sc2c1CCCC2 | 0.7
O=C(O)/C=C/C(=O)Nc1ccc(F)cc1F | 0.9
Clc1ccc(COn2c(-c3ccc(Cl)cc3Cl)nc3ncccc32)cc1 | 0
CCOCCn1c(C(C)C)nc2ccccc21 | 0.8
O=C(CCc1ccc(S(=O)(=O)N2CCOCC2)cc1)Nc1ccc2ccccc2c1 | 0.4
CCC(CC)C(=O)N1CC(=O)Nc2ccc(Br)cc2C1c1ccccc1 (configuration not stated) | 0.5
CC(N)C12CC3CC(CC(O)(C3)C1)C2 (configuration not stated) | 0.9
COc1ccc(C(=O)CN(C(=O)c2ccc(Cl)cc2)N2C(=O)c3ccccc3C2=O)cc1 | 0.6
O=C(CCN1c2ccccc2Sc2ccccc21)Nc1ccccc1 | 0.2
CCOc1cc(CNCCN(C)C)c(Cl)cc1OCC(=O)NCCc1ccccc1 | 1
Cc1cc(C(=O)Nc2c(C)nn(Cc3ccccc3)c2C)on1 | 0.9
CC(C)CNC(=S)NNC(=O)c1ccccc1OC(F)F | 0.8
Cc1ccccc1NC(=O)C(C)c1ccc(-c2ccccc2)c(F)c1 (configuration not stated) | 0.9
Cc1ccc(CS(=O)(=O)CCC(=O)NC2CC2)cc1 | 0.9
O=C(NC1CCCCC1)C1CC(=O)N(CCc2ccccc2)C1 (configuration not stated) | 1.1
Cc1ccc(C2NC(=S)NC3=C2N2CCC3CC2)cc1 (configuration not stated) | 1.1
C/C(=N\NS(=O)(=O)c1ccc(Br)cc1)c1cccs1 | 0.3

SMILES | activation factor
CC1(C)CC(CC(=O)O)C(=O)O1 (configuration not stated) | 1.1
CCOC(=O)c1cnc(SC)nc1Sc1ccc(Cl)cc1Cl | 0.7
CS(=O)(=O)N(CC(=O)Nc1ccc(F)cc1F)c1cccc([N+](=O)[O-])c1 | 0.4
CSc1ccccc1NC(=O)c1cc(C2CC2)on1 | 0.7
O=C(/C=C\NCC(=O)c1ccccc1)c1ccccc1 | 0.5
O=C(NCc1ccccn1)c1cc(-c2ccccc2Cl)on1 | 0.9
COc1cc(/C=N\NC(=O)CNC(=O)c2cccc([N+](=O)[O-])c2)ccc1O | 0.8
COc1ccc(CC(=O)Nc2sc(Cc3ccccc3)c(C)c2C(N)=O)cc1 | 1
FC(F)(F)c1nnc2ccc(N3CCN(c4ccccc4)CC3)nn12 | 0.7
CC1CC(C)CN(C(=O)CSc2nnc(CSc3ncccn3)n2C)C1 (configuration not stated) | 1.1
Cc1cc2[nH]ncc2cc1NC(=S)NC(=O)c1ccccc1 | 0
CCCCCCSc1nsc(N)n1 | 0.5
COc1cccc(-c2cc(C(=O)N/N=C/c3ccc(OC)c(COC(C)=O)c3)c3ccccc3n2)c1 | 0.5
CC1=NN(C(=O)Cc2ccc(C)cc2)C(O)(c2cccnc2)C1 (configuration not stated) | 0.4
ONC(=Nc1ccccc1)c1ccccc1Cl | 0.7
Oc1ccccc1CNc1ncc(Br)cc1Br | 0.6
Cc1nc(SCC(=O)N2CC(=O)Nc3ccccc32)c2c(C)c(C)sc2n1 | 0.5
COc1ccc(C(=S)Nc2ccccc2)cc1 | 0.3
N#Cc1ccc(-c2ccc(F)cc2)nc1Sc1ccccc1 | 1
OCCNc1nc2ccccc2n1-c1ncnc2sc3c(c12)CCC3 | 1.1
O=C(Nc1ccc(Br)cc1)c1cccc(NC(=O)C2C3CC4OC(=O)C2C4C3)c1 (configuration not stated) | 0.8
Cc1ccc(NC(=O)N2CCC(c3nc4c(nnn4Cc4c(F)cccc4Cl)c(=O)[nH]3)CC2)cc1 | 0
O=C(NC1CCc2ccccc21)C12CN(Cc3ccccc3)CC1C(c1cccc([N+](=O)[O-])c1)=NO2 (configuration not stated) | 0.9
S=C1NC(c2ccccc2)=NCN1c1ccc(Br)cc1 | 0.5
COC(=O)c1ccc(CSc2nc3cc(Cl)ccc3o2)cc1 | 1.1
O=C(NCCc1ccccc1)c1ccc(NC2=NC3CS(=O)(=O)CC3S2)cc1 (configuration not stated) | 0.9

SMILES | activation factor
Cn1nc(-c2ccccc2)c(CSc2cccc(Cl)c2)c1Cl | 0.5
CC1(C)COC(c2cccn2Cc2ccccc2Cl)=N1 | 1
S=c1[nH]nc(-c2ccc(Cl)cc2)n1CC1CCCO1 (configuration not stated) | 0.6
Cc1ccc(C2CC2C(=O)NN)cc1 (configuration not stated) | 0.5
N=c1c2c(-c3ccccc3)c(-c3ccccc3)oc2ncn1Cc1ccco1 | 0.8
O=c1[nH]c(CCl)nc2cc(-c3ccc(Cl)cc3)sc12 | 0.7
CCCSC(=S)NC1CCS(=O)(=O)C1 (configuration not stated) | 0.9
CC(Sc1nnc(Cc2ccc([N+](=O)[O-])cc2)o1)C(N)=O (configuration not stated) | 0.8
Cc1ccc(NC(=S)NCCN2CCOCC2)cc1 | 0.8
Cc1cnc(NC(=O)CSc2nnc(C)s2)s1 | 0.8
Cc1ccc(N2C(=O)C(Cc3ccccc3)NC2=S)cc1 (configuration not stated) | 0.6
CC1=C(C)CC(C(=O)NNC(=O)c2ccccc2O)C(C(=O)O)C1 (configuration not stated) | 1.1
CCN(CC(=O)Nc1ccccc1OC)C(=O)Cn1cnc2ccccc2c1=O | 1
O=c1[nH][nH]c(C(F)(F)F)c1C=NCc1ccccc1Cl | 0.1
COC(=O)c1sc2ncccc2c1OCc1ccc(Cl)cc1Cl | 1
CCOC(=O)C1Sc2[nH]c(=O)sc2C(c2ccc(Cl)cc2)C1C(=O)OCC (configuration not stated) | 0.8
C=CCN(N=Nc1cccc([N+](=O)[O-])c1)c1cccc([N+](=O)[O-])c1 | 0.8
CC(CC(=O)Nc1cc(C(F)(F)F)ccc1Cl)c1ccccc1 (configuration not stated) | 0.4
C(=N/N1CCN(c2ccccc2)CC1)/c1cccs1 | 0.5
CC1(C)CC(=O)C(C=NCCN2CCN(C(=S)Nc3cccc(Cl)c3)CC2)=C(O)C1 | 0.4
O=C(C1=C(O)C(=O)N(Cc2ccccc2)C1c1ccco1)c1ccco1 (configuration not stated) | 1.2
Nc1nc(C23CC4CC(CC(C4)C2)C3)cs1 | 0.6
CC(C)N(c1ccccc1)c1ncnc(NCCC(=O)O)c1[N+](=O)[O-] | 0.4
CC1=C(C(N)=O)C(c2sccc2C)n2nnnc2N1 (configuration not stated) | 0.9

From PubChem BioAssay AID1025 (Sanford-Burnham Center for Chemical Genomics, 2008)
